Results published in PubChem BioAssay AID1903 (Southern Research Specialized Biocontainment Screening …, 2009).
The campaign covered roughly 310,000 compounds. About 1,200 (0.39%) were called active. How the calls were made is not given here. Not all results are given here. Entries with a potency or affinity are not part of this list.

molecular target: Large T antigen (Simian virus 40) (UniProt P03070); test: TAg ATPase/helicase activity blockers – biochemical (AID 1903); conditions: SV40 large T antigen ATPase/helicase inhibition assay; at 20 µM; active compounds read high
Sequence (P03070 whole entry, looked up): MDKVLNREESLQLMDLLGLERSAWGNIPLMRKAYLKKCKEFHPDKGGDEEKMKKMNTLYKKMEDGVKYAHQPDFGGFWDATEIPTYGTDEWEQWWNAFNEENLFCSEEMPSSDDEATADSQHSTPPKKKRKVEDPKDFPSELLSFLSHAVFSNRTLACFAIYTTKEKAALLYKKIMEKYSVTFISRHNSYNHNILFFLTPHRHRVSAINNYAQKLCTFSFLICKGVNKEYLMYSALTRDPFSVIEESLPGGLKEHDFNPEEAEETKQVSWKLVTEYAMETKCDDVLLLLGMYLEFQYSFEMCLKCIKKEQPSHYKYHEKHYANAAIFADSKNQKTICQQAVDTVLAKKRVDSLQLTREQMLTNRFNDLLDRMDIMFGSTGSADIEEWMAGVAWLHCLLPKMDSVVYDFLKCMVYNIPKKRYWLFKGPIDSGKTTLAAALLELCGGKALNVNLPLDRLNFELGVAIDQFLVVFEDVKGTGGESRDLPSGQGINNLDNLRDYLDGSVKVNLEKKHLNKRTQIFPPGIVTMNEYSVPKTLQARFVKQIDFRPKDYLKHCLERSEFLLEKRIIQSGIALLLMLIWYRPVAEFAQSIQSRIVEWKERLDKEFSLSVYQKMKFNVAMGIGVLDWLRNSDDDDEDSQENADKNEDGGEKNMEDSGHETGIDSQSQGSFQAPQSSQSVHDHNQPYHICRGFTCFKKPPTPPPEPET

inhibition, inactive:
N#CC(=Cc1ccc(O)cc1)C(N)=C(C#N)C#N 8.06%
CN(C)/C=C(\C#N)C(N)=C(C#N)C#N -3.37%
O=C(N/N=C/C1CC=CCC1)c1cc(Br)ccc1O (stereo not given) 1.73%
C=C1C(=O)O[C@@H]2C[C@@H](C)[C@@H]3C=CC(=O)[C@@]3(C)[C@@H](OC(C)=O)[C@H]12 35.6%
CC(=O)O[C@@H]1[C@H]2[C@@H](C[C@@H](C)[C@@H]3C=CC(=O)[C@@]13C)OC(=O)[C@@H]2C 11.5%
CCOc1cc(/C=C(\C#N)C(N)=O)ccc1OCc1c(C)no[n+]1[O-] 10.9%
COc1ccccc1Oc1ccc(NC(=O)c2ccc(Cl)cc2)cc1 6.92%
CS(=O)(=O)c1ccc(N)cc1 -0.19%
CS(=O)(=O)c1ccc2nc(N)sc2c1 0.3%
CC(C)OC(=O)NC(Nc1ccccc1C(=O)O)(C(F)(F)F)C(F)(F)F 6.18%
Cc1ccc(C(=O)N[C@H](C(=O)Nc2sccc2C(N)=O)C(C)C)cc1 -5.98%
COc1ccc(OCc2nn3c(-c4cccc(OC)c4)nnc3s2)cc1 8.77%
O=C(O)c1ccc(/C=C2\SC(=S)N(Nc3ccccc3)C2=O)cc1 32.2%
O=C1/C(=C/c2cccnc2)SC(=S)N1Nc1ccccc1 29.5%
CC(/C=N/NC(=O)c1sc(N)nc1C)=C\c1ccccc1 17.8%
O=[N+]([O-])c1ccccc1-c1ccc(/C=N/n2cnnc2)o1 14.3%
Cc1cc(C(=O)O)ccc1-c1ccc(/C=C2\NC(=O)N(Cc3ccc(F)cc3)C2=O)o1 37.5%
NS(=O)(=O)c1ccc(-c2ccc(/C=C3\C(=O)Nc4cc(Cl)ccc43)o2)cc1 -8.34%
CC1=C(C#N)C(=O)NC(=O)/C1=C\c1ccc(-c2ccc(C)cc2[N+](=O)[O-])o1 33.3%
CC1=C(C#N)C(=O)NC(=O)/C1=C\c1ccc(-c2cc(C)c(C)cc2[N+](=O)[O-])o1 17.5%
Cc1ccc(-c2ccc(/C=C3/NC(=O)NC3=O)o2)cc1[N+](=O)[O-] 28.5%
O=C(COc1cccc(NC(=O)c2ccccc2)c1)c1ccccc1 5.06%
CCN(C(=O)CN1CCOCC1)c1c(N)n(Cc2ccccc2)c(=O)[nH]c1=O 7.23%
Cc1ccc(S(=O)(=O)NCCNC(=O)CN2CCCC2)cc1 0.78%
CC1(C)CC(=O)N(CC(=O)N2CCN(c3ncccn3)CC2)c2ccccc2S1(=O)=O -1.17%
